aSyn 5UTR act = Activators working through SNCA 5'UTR binding (MLPCN). AID 1814. alpha-synuclein 5'UTR reporter, activators screen. activity score, % (tested at 7.5 µM), hits read low. hit rate 7.1% among 300,000; in the data active = activity score below about -60%
Each line names hits and unclear results; the compound was inactive in the other large screens. A selection follows.

COc1cccc(/C=N/Nc2c(Cl)cncc2Cl)c1O	aSyn 5UTR act -119.9
COC(=O)CN(C)C(=O)c1ccc2nc(Cc3cccc(Cl)c3)oc2c1	aSyn 5UTR act -108.8
Cc1cccc(-n2ncc3c(N)ncnc32)c1	aSyn 5UTR act -74
CC(C)C(=O)Nc1nc(-c2ccccc2)ns1	aSyn 5UTR act -182.3
Cc1cc(C(=O)CSc2n[nH]c(N)n2)c(C)n1-c1ccc(F)cc1	aSyn 5UTR act -83
CNc1ncc(C(=O)c2ccccc2)s1	aSyn 5UTR act -66.1
Cc1cc(C(=O)N/N=C/c2ccc(C)s2)n[nH]1	aSyn 5UTR act -97
CNC(=O)c1cc(C(=O)c2ccc(Cl)cc2)c[nH]1	aSyn 5UTR act -64
CN(C)C(CNC(=O)c1ccc2ccccc2c1)c1ccco1 (stereo not given)	aSyn 5UTR act -61.9
COc1ccccc1-c1nnc(NC(C)=O)s1	aSyn 5UTR act -91
CCC(C)Nc1nc(-c2ccc3c(c2)NC(=O)CO3)cs1 (stereo not given)	aSyn 5UTR act -112
COc1cc(C(=O)Nc2cc(-c3nc4cc(C)ccc4o3)ccc2C)cc(OC)c1OC	aSyn 5UTR act -129.1
Cc1nc(-c2ccc(Cl)cc2)sc1C1(C)CC(c2cccnc2)=NO1 (stereo not given)	aSyn 5UTR act -122.1
CSc1ccc(CNc2ccc(C)c(C)c2)cc1	aSyn 5UTR act -139.1
CCc1sc(C(=O)Nc2ccc3c(c2)OCCO3)cc1Br	aSyn 5UTR act -192.6
Cc1ccc(CNc2ccc(N3CCOCC3)cc2)s1	aSyn 5UTR act -86
COc1cc(NC2CCCCC2O)c2nc(-c3ccc(Cl)cc3)ccc2c1 (stereo not given)	aSyn 5UTR act -94
CC(C)CNC(=O)c1cc(-c2ccc(Cl)c(Cl)c2)on1	aSyn 5UTR act -117.8
COc1cccc(OCc2cc(/C=N/Nc3ccc(C(=O)O)cc3)ccc2OC)c1	aSyn 5UTR act -92
Nc1c(C(=O)c2ccccc2)oc2ccc(Br)cc12	aSyn 5UTR act -255.8
CCC(=O)Nc1cccc(NC(=O)c2cc3ccccc3o2)c1	aSyn 5UTR act -168
O=C(c1nn2c(C(F)(F)F)cc(-c3cccs3)nc2c1Cl)N1CCCc2ccccc21	none
COc1ccc(CC(=O)Nc2ccc(-c3ccc4nnc(C)n4n3)cc2)cc1OC	aSyn 5UTR act -75
COC(=O)c1cccc(NC(=S)Nc2cccc(Cl)c2Cl)c1	aSyn 5UTR act -69
C/C(=N\NC(=O)C1CCCN(S(=O)(=O)c2ccccc2)C1)c1ccccn1 (stereo not given)	none
CCS(=O)(=O)N1Cc2ccccc2CC1C(=O)Nc1cccc(OC)c1 (stereo not given)	aSyn 5UTR act -87
CC(=O)c1ccc(NC(=O)C(C)NCc2ccccc2Cl)cc1 (stereo not given)	aSyn 5UTR act -78.2
CCOc1ccc2nc(NC(=O)NC3CCCCC3)sc2c1	aSyn 5UTR act -72
S=C(N/N=C/c1ccc(Br)cc1)N1CCCCC1	aSyn 5UTR act -195
O=C(NCc1cccs1)c1cc(-c2cccc(Cl)c2)on1	aSyn 5UTR act -76.6
Cc1cc(C(=O)Cn2nnc3ccccc3c2=O)c(C)n1-c1ccccc1F	none
Cc1cccc(NC(=O)c2c(C)nn(-c3ccccc3)c2Cl)c1	aSyn 5UTR act -97
O=C(Nc1ccc(OC(F)(F)F)cc1)c1ccc2nc[nH]c2c1	aSyn 5UTR act -64
O=C(O)c1ccc(-c2noc(-c3cccc(C(F)(F)F)c3)n2)cc1	aSyn 5UTR act -83
CCC(=O)NC(=S)Nc1ccc(N2CCOCC2)cc1	aSyn 5UTR act -81.8
O=C(Nc1cccc(Br)c1)c1ccn[nH]1	aSyn 5UTR act -102
CC(=O)Nc1ccc(/C=C/c2nc(-c3ccccc3O)n[nH]2)cc1	aSyn 5UTR act -202
O=C(N/N=C/c1ccccc1F)c1csc2c1CCCC2	aSyn 5UTR act -235
Clc1ncccc1-c1nc2ccccc2s1	aSyn 5UTR act -149
O=C(CN1CC[n+]2c(-c3cccs3)csc21)c1ccc(-c2ccccc2)cc1	aSyn 5UTR act -64.6
CCc1nnc(NC(=O)C23CC4CC(CC(C4)C2)C3)s1	aSyn 5UTR act -252.9
CCOc1ccc(NC(=O)n2ncc3c(C)cccc32)cc1	aSyn 5UTR act -179
Nc1nc(-c2ccc(Cl)cc2)nnc1-c1ccc(Br)cc1	aSyn 5UTR act -178
O=C(CSc1ncn[nH]1)Nc1nc(-c2ccccc2)ns1	aSyn 5UTR act -62.9
O=C(NCc1cccs1)Nc1ccc2c(c1)OCO2	aSyn 5UTR act -145.0
Cc1ccc(-c2cc(C(=O)Nc3cc(C)ccc3O)no2)cc1	aSyn 5UTR act -183
Cc1ccc(C(=O)CSc2nnc3ccccn23)c(C)c1	aSyn 5UTR act -73.5
CCOC(=O)c1sc(=NC(=O)c2ccc(OC)c(OC)c2)n(C)c1C	aSyn 5UTR act -68.9
O=c1c(=Nc2ccccc2O)c(=O)c2ccccc12	aSyn 5UTR act -111.6
Cc1nc(/C(N)=N/OC(=O)c2ccccc2Cl)c(C(F)(F)F)o1	aSyn 5UTR act -131.1
COc1cc(/C=C/c2nc(-c3ccccc3O)n[nH]2)cc(OC)c1OC	aSyn 5UTR act -117
O=C(O)c1ccc(N/N=C/c2ccnc3ccccc23)cc1	aSyn 5UTR act -119
O=C(c1csc(Nc2ccccc2Cl)n1)N1CCCC1	aSyn 5UTR act -117.3
Fc1ccc(F)c(NC(=S)NCCc2ccccc2)c1	aSyn 5UTR act -93
CC1(C)Cc2c(sc(NC(=O)Nc3ccccc3)c2C(N)=O)CO1	aSyn 5UTR act -158.4
CCc1ccc2[nH]c(C(=O)Nc3ccc(Br)c(C)n3)cc2c1	aSyn 5UTR act -146
Cc1cc(/C=C(\C#N)C(=O)NCc2ccco2)c(C)n1C1CCCC1	aSyn 5UTR act -137
O=C(CSc1nc2ccccc2s1)N1CCCCC1	aSyn 5UTR act -110
Cc1cc2oc(=O)cc(CN(C)Cc3ccccc3F)c2cc1Cl	aSyn 5UTR act -79.6
O=C(COC(=O)c1ccccc1-n1cnnn1)c1ccc(Br)cc1	aSyn 5UTR act -95
CC(C)(C)C1CCc2c(C(=O)N/N=C/c3cccs3)csc2C1 (stereo not given)	aSyn 5UTR act -97
Cc1ccc2cc3cc(C(=O)N4CC(C)CC(C)C4)oc3nc2c1 (stereo not given)	aSyn 5UTR act -120
Cc1cccnc1NC(=O)/C=C/c1ccc2c(c1)OCO2	aSyn 5UTR act -151.4
O=C(COc1ccccc1F)N/N=C1\CCCc2ccccc21	aSyn 5UTR act -162
Cc1[nH]c(=O)c(C(=O)/C=C/c2ccccc2F)c2c1CCCC2	aSyn 5UTR act -364
O=C(c1ccc(Br)cc1)c1coc2ccc(O)cc12	aSyn 5UTR act -92
CCn1c(-c2ccccc2)csc1=Nc1ccc(O)cc1	aSyn 5UTR act -139.0
O=C(CN1C(=O)S/C(=C\C=C\c2ccccc2)C1=O)Nc1ccc(O)cc1	aSyn 5UTR act -150.0
O=C(Nc1cc(Br)ccc1O)c1cc(-c2ccccc2)on1	aSyn 5UTR act -131
CCCc1nc2c(sc3nc4c(cc32)COC(C)(C)C4)c(=O)n1Cc1ccco1	aSyn 5UTR act -65
Cc1ccc(C(=O)Nc2ncc(Cc3ccc(SC(F)F)cc3)s2)cc1	aSyn 5UTR act -162.7
CN(C)c1ccc(C(=S)NCc2ccco2)cc1	aSyn 5UTR act -69
CC(C)(C)c1ccc(-c2nc(NCc3cccnc3)c3ccccc3n2)cc1	aSyn 5UTR act -96
Nc1c(-c2ccccc2)cnn1-c1cccc(Cl)c1	aSyn 5UTR act -144.4
CCCc1nc2ccc(NC(C)=O)cc2c(=O)n1Cc1ccc(Cl)cc1	aSyn 5UTR act -137
Brc1c(-c2ccc3c(c2)OCO3)nc2ncccn12	aSyn 5UTR act -84
COc1cccc(C(=O)Nc2ccc(C)cc2)c1	aSyn 5UTR act -127.4
O=C(Nc1ccc(Cl)cc1)c1csc(-c2ccncc2)n1	aSyn 5UTR act -66
Cc1cccc(/C=C\c2nc3ccccc3c(=O)[nH]2)c1	aSyn 5UTR act -73.8
O=C(Nc1nccs1)c1cn2ccccc2n1	none
O=C(Nc1nnc(-c2ccccc2F)s1)Nc1ccccc1F	aSyn 5UTR act -155
